Most compounds without a hit are left out; they make up all but 3.9% or so of the library.
HepG2 tox – kills HepG2 cells in TGF-b inhibitor counter-screen. HepG2 CAGA-GFP viability, ATP luminescence, 18 h. Potency, µM (doses to about 46.1 µM), without a hit: at the highest dose activity change, negative = cytotoxicity, actives largely listed as cytotoxic. actives 0.76% (n = 410,000)
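CellTiter-Glo luminescence gave cytotoxicity after 18 hours at 37 degrees C. The cells were HepG2 CAGA-GFP in 1% FBS DMEM, stimulated with 500 pg/mL TGF-beta after compound addition. %Activity was normalised to no-cell wells (complete cell-killing) and DMSO (no toxicity), and curves were fitted and classified.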
HT1080-NT tox – kills 2HG-producing HT-1080-NT fibrosarcoma cells. actives 1.6% (n = 360,000). HT-1080-NT fibrosarcoma viability, CellTiter-Glo ATP luminescence, 48 h. Potency, µM (highest dose often 46.1 µM), for the others: top-dose activity, negative = less viability, usual class: cytotoxic;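 note: NT is the 2HG producing partner of a matched IDH1 knockdown line; 0% = DMSO-treated cells and -100% = media-only wells without cells; nearly all actives have a fitted effect of over 55% in size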
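HT-1080-NT fibrosarcoma cells (2HG-overproducing), 750 cells/well in RPMI with 5% FBS, dosed after 2 h and incubated 48 h at 37C. CellTiter-Glo luminescence normalized to DMSO and no-cell wells; concentration-response curves fitted and classed.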
TGFb inhibitor – TGF-b pathway inhibition; HepG2 CAGA-GFP TGF-b/SMAD3 reporter, GFP fluorescence, 18 h; TGF-beta stimulated, 500 pg/mL final; Potency, µM (highest dose often 46.1 µM), for inactives: at the highest dose activity, negative = inhibition, most hits filed as inhibitors; actives 1.2% (n = 410,000); note: % is set by controls: 0 for no effect and ±100 for the full control effect; nearly all actives have a fitted effect of over 65% in size
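GFP signal (ex488/em500-530) from TGF-beta-stimulated HEPG2 CAGA-GFP cells, 500 pg/mL final, 18 h at 37 degrees C in DMEM plus 1% FBS, normalized to unstimulated and DMSO-stimulated controls.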
ATXN viability – viability counter-screen for ATXN expression inhibitors; Potency, µM (titrated, usually from 56.7 µM), actives largely listed as cytotoxic; S2 cells (HEK-293 line with an ATXN2-luciferase reporter) viability, CellTiter-Fluor protease fluorescence, 24 h; actives 0.49% (n = 400,000); note: nearly all actives have a fitted effect of over 40% in size
HT1080 IDH1KD tx – kills HT-1080 cells with IDH1 knockdown; HT-1080 IDH1 knockdown viability, ATP luminescence, 48 h; Potency, µM (series often up to 46.1 µM), without a hit: at the highest dose activity, negative = toxicity, hits mostly cytotoxic; actives 2% (n = 360,000); AID 686971;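 note: 0% = DMSO wells and -100% = cell-free medium wells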
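Assay cells: HT-1080 with IDH1 knockdown, 750 per well, RPMI/5% FBS. Exposure: 48 h at 37 °C following 2 h pre-incubation. Read: CellTiter-Glo luminescence; fitted concentration-response, curve class assigned.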
ATXN2 expr inh – inhibitors of ATXN2 expression; actives 0.72% (n = 360,000); HEK-293 ATXN2-luciferase reporter, luminescence, 24 h; Potency, µM (titrated, usually from 57 µM), for the others: at the top dose activity change, negative = inhibition, hits mostly inhibitors; note: % is set by controls: 0 for no effect and ±100 for the full control effect; nearly all actives have a fitted effect of over 55% in size
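ATXN2-luciferase reporter cells (luciferase flanked by upstream and downstream ATXN2 gene portions) were treated 24 h at 37 °C with compounds at up to 57 uM. SteadyGlo luminescence gave expression; GF-AFC fluorescence gave viability.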
An asterisk follows results filed as active; i = inactive; ? = inconclusive; / = not tested or not shown; [ ] = remark or other dose. Calls come from the whole dose curve; as a rule, active = well fitted curve in the direction sought with a large enough effect; inconclusive = small, poorly fitted or top-dose-only effect, or another doubt; inactive = no such curve, though single readings can be large; an effect the other way counts as inactive or inconclusive. Potency is the fitted concentration of half-maximal effect.

SMILES	HepG2 tox	HT1080-NT tox	TGFb inhibitor	ATXN viability	HT1080 IDH1KD tx	ATXN2 expr inh
COc1ccc2[nH]cc(C(=O)CCl)c2c1	-107.2%	5.8µM*	?	15.8µM*	7.31µM*	?
C=CC[N+]1([C@H]2C[C@H]3[C@@H]4CC[C@H]5C[C@H](O)[C@@H](N6CCOCC6)C[C@]5(C)[C@@H]4CC[C@]3(C)[C@H]2OC(C)=O)CCCC1	/	/	/	/	/	1.0%
Cc1ccc(S(=O)(=O)N(CC(O)Cn2c3ccccc3c3ccccc32)c2cccc(C(N)=O)c2)cc1 (configuration not stated)	11.2µM*	/	10µM*	?	/	?
Cc1ccc(-n2ncc(C(=O)NCCCN3CCc4ccccc4C3)c2C2CCN(C(=O)OC(C)(C)C)CC2)cc1C	15.8µM*	/	?	/	/	/
NS(=O)(=O)c1ccc(NC2=CC(=O)C(=O)c3ccccc32)cc1	-55.2%	?	8.91µM*	i	?	?
COc1ccc(/C=C/C(=O)NCCc2ccc(OC)c(OC)c2)cc1	-18.0%	4.8%	-7.7%	i	19.8%	-17.1%
c1ccc(-c2nnnn2-c2ccccc2)cc1	-20.4%	4.6%	8.0%	i	-0.1%	-20.1%
Cc1cccc(NC(=O)c2ccccn2)c1C	-15.1%	0.0%	-21.0%	i	8.6%	39.6%
CCOc1ccc(NC(=O)CN2C(=O)C3(SCC(=O)N3c3ccc(F)cc3)c3ccccc32)cc1 (configuration not stated)	-30.7%	/	-18.5%	i	/	-18.6%
CCOc1ccc(C(=O)NCc2nc3cccnc3n2Cc2ccc(F)cc2)cc1OCC	-12.9%	/	?	/	/	/
COC(=O)c1cccc(NC(=O)NC(=O)c2ccccc2Cl)c1	-2.8%	?	-11.0%	i	-19.0%	-11.9%
O=c1c2ccccc2sc2c(CO)ccc(NCCN3CCCCC3)c12	-9.9%	-28.2%	?	?	?	18.9µM*
CCOc1ccc(C2=CC(c3cc(Br)ccc3F)n3ncnc3N2)cc1Cl (configuration not stated)	-12.2%	/	-6.0%	/	/	12.2%
O=C1CC(c2nc3ccccc3n2CCCOc2ccccc2)CN1c1ccc(F)cc1 (configuration not stated)	-20.6%	/	-26.6%	25.1µM*	/	-28.7%
O=[N+]([O-])c1ccc(C=Nc2cccc3ccccc23)s1	25.1µM*	-23.4%	15.8µM*	?	23.1µM*	-9.7%
CCCCCC(=O)N1C[C@H](n2cc(-c3ccc(F)cc3)nn2)[C@@H](O)C[C@@H]1c1ccc(Cl)cc1	-107.1%	16.4µM*	?	?	?	?
CCCCn1c(C2CC(=O)N(c3ccc(OCC)cc3)C2)nc2ccccc21 (configuration not stated)	-41.4%	/	?	?	/	2.4%
COc1ccc(S(=O)(=O)NCc2ccncc2)cc1NC(=O)c1ccccc1	-19.5%	?	0.0%	?	-17.2%	-19.6%
CC(=O)/C(C#N)=C1\NC(=O)C(Cc2ccccc2Cl)S1 (configuration not stated)	-32.8%	-23.0%	60.6%	i	3.66µM*	-24.2%
CCOc1ccccc1CC1C(=O)Nc2ccc(Br)cc21 (configuration not stated)	-37.7%	/	?	i	/	?
COC(=O)C(NC(=O)c1ccco1)(Nc1cc(C)ccn1)C(F)(F)F (configuration not stated)	3.16µM*	5.9%	14.4%	i	0.2%	3.1%
CC12CCC(=O)C=C1CCC1C2C(O)CC2(C)C(c3csc(N)n3)CCC12 (configuration not stated)	2.0%	6.51µM*	-4.5%	i	?	?
c1ccc(Nc2nc(NCC3CCCO3)c3ccccc3n2)cc1 (configuration not stated)	-17.5%	23.1µM*	?	?	18.4µM*	-31.9%[11.3 µM]
C#CCOCCOCCOCCNc1nc(N2CCN(C(=O)CCCCCCCCCCNC(=O)[C@H](CCCCN)n3cc(C[C@@H](C)CC)nn3)CC2)nc(N2CCN(C(=O)CCCCCCCCCCNC(=O)[C@H](CCCN=C(N)N)n3cc(C[C@@H](C)CC)nn3)CC2)n1	15.8µM*	?	12.6µM*	/	?	-20.2%
CCCCCNC(=O)C(c1ccc(OC)cc1)n1c(=O)c(-c2ccco2)nc2ccccc21 (configuration not stated)	/	25.9µM*	/	/	14.6µM*	/
SMILES	HepG2 tox	HT1080-NT tox	TGFb inhibitor	ATXN viability	HT1080 IDH1KD tx	ATXN2 expr inh
COc1ccc(CCNc2oc(COc3ccccc3)nc2C#N)cc1	-44.0%	1.2%	-1.7%	i	-0.4%	3.6%
COc1cc(NC(=O)c2ccc([N+](=O)[O-])o2)ccc1NC(=O)c1ccco1	3.6%	9.6%	1.12µM*	i	19.3%	/
Cc1ccccc1CNC(=O)c1ccc(NC(=O)c2nsc3ccccc23)cc1	-44.1%	/	-11.5%	i	/	28.7%
COc1ccc(NC(=O)C2CCCN(S(=O)(=O)c3cccs3)C2)cc1 (configuration not stated)	-13.2%	/	-17.3%	i	/	-14.4%
CCOc1ccn(-c2ccc(F)cc2)c(=O)c1C(=O)Nc1ccc(Oc2ccnc(N)c2Cl)c(F)c1	/	/	/	/	/	-21.9%
COc1ccccc1NC(=O)c1sc2cccc(Cl)c2c1Cl	-16.7%	/	-19.4%	/	/	/
COc1ccc(Cl)cc1NC(=O)CN1C(=O)CSc2ccc(S(=O)(=O)N3CCCC3)cc21	-8.3%	/	-11.1%	/	/	/
COc1ccc(C(CNC(=O)c2cccc(NS(=O)(=O)c3ccc(Br)cc3)c2)N(C)C)cc1 (configuration not stated)	7.08µM*	?	-19.5%	i	?	-34.8%
CCOc1ccc(Cn2c(CNS(=O)(=O)c3cccs3)nc3cccnc32)cc1	-10.6%	/	-9.2%	/	/	/
Cc1cccn2c(=O)c3cc(C(=O)NCCc4ccccc4)c(=N)n(Cc4ccco4)c3nc12	-16.9%	6.51µM*	?	i	5.17µM*	?
O=C(Cc1ccccc1)NNC(=O)Nc1ccc(Cl)c(Cl)c1	-20.9%	-15.5%	0.0%	i	14.6µM*	-11.8%
CCCCCc1cc(=O)oc2c(C(CCN3CCCC(C)C3)c3ccc(OC)cc3)c(OC)cc(OC)c12 (configuration not stated)	11.2µM*	-10.8%	?	/	-13.3%	?
O=C(Cn1cc(S(=O)(=O)Cc2ccccc2F)c2ccccc21)NCc1ccccc1Cl	1.9%	/	0.0%	/	/	/
N#CC1=C(N)C(C#N)(C#N)[C@H](c2c(F)cccc2F)[C@H]2CC3(CC=C12)OCCO3	-48.4%	?	-13.7%	?	10µM*	?
COc1ccc(NC(=O)CCC(=O)c2cccs2)cc1S(=O)(=O)Nc1ccc(Cl)cc1	-1.8%	-5.0%	-8.3%	?	0.82µM*	-36.8%
CC(=O)Nc1c(O)cc(Br)c2nonc12	1.7%	/	16.8%	/	/	/
CCCSc1ncc(Cl)c(C(=O)N2CCN(c3cccc(Cl)c3)CC2)n1	-18.6%	/	/	/	/	/
CC(=O)CSc1nnc2c3ccccc3nc(C(C)(C)C)n12	-21.8%	-5.4%	-9.1%	i	-3.7%	-33.0%
O=C(NCc1ccccc1)C1CCN(S(=O)(=O)c2ccc3c(c2)CCCN3C(=O)C2CCC2)CC1	-29.8%	/	?	i	/	-11.2%
Cc1cc(C)n(-c2nnc3n2N=C(c2c[nH]c4ccccc24)CS3)n1	-20.5%	?	?	i	14.6µM*	-29.0%

Screening results from PubChem BioAssay.
